Columns and labels:
Experiment in all cases: PBM binding z-score (relative to random genomic background probes); higher = stronger binding; sequences stand for … in GC…GCGATTGACAGCGTAGAATGAAGG
[1] = test system: FXR:RXRa (NR concentration 270 nM, RXRa partner concentration 90 nM)
Procedure, shortened: (§1)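 Binding z-scores were set against random background probes. The data came from custom Agilent 4×180K protein-binding microarrays carrying double-stranded probes with 34-nt variable regions, incubated 1 h with ligand-free nuclear receptor dimers. Partner-specific antibodies detected binding, and scanned fluorescence was regression-normalized.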

[2] = test system: LXRa:RXRa (NR concentration 270 nM, RXRa partner concentration 90 nM)
Procedure, shortened: as §1

[3] = test system: LXRa homodimer (NR concentration 270 nM)
Procedure, shortened: as §1

[4] = test system: LXRb:RXRa (NR concentration 270 nM, RXRa partner concentration 90 nM)
Procedure, shortened: as §1

[5] = test system: LXRb homodimer (NR concentration 270 nM)
Procedure, shortened: as §1

[6] = test system: PPARa:RXRa (NR concentration 270 nM, RXRa partner concentration 90 nM)
Procedure, shortened: as §1

[7] = test system: PPARg:RXRa (NR concentration 180 nM, RXRa partner concentration 90 nM)
Procedure, shortened: as §1

[8] = test system: PPARg:RXRa 270nM:90nM, anti-RXR (NR concentration 270 nM, RXRa partner concentration 90 nM)
Procedure, shortened: as §1

[9] = test system: PPARg:RXRa 30nM:10nM, anti-RXR (NR concentration 30 nM, RXRa partner concentration 10 nM)
Procedure, shortened: as §1

[10] = test system: PPARg:RXRa 90nM:30nM, anti-RXR (NR concentration 90 nM, RXRa partner concentration 30 nM)
Procedure, shortened: as §1

Row | Sequence | PBM binding z-score [1] | PBM binding z-score [2] | PBM binding z-score [3] | PBM binding z-score [4] | PBM binding z-score [5] | PBM binding z-score [6] | PBM binding z-score [7] | PBM binding z-score [8] | PBM binding z-score [9] | PBM binding z-score [10]
1 | GCATATAGGTAATACAAGATGAAAGTCCGATTGT | 0.0179 | -0.186 | -0.106 | -0.218 | -0.326 | 0.682 | 1.32 | 0.766 | 0.378 | 0.376
2 | CCTACTGGGCCATTCAGAGGTCATTGGTCATATG | 2.52 | 4.22 | 7.04 | 3.5 | 0.551 | 3.65 | 2.66 | 3.38 | 1.1 | 2.4
3 | CCTGCTGGGCCATCAGGTCATTGATATCAACGTT | 1.15 | 0.86 | 0.504 | 1.18 | -0.89 | 1.73 | 0.432 | 1.06 | -0.123 | 0.467
4 | CCGACTGGGGCATAAGGGTACCATAAGCCAGCCC | -0.549 | -0.376 | -0.527 | -0.624 | -1.67 | 0.305 | 1.3 | 1.35 | -0.296 | 1.18
5 | CCTTCCGGGTCACTCCAGGTTATAGCATCGGAGT | 4.29 | 7.37 | 1.67 | 5.1 | 0.22 | 4.38 | 4.22 | 4.36 | 1.22 | 3.15
6 | GCAGCTAGGTCAACTGATGGTCAGCTAAAGCTCG | 3.76 | 2.29 | -0.24 | 1.56 | -0.578 | 3.37 | 2.48 | 3.01 | 0.457 | 1.89
7 | ATATGTAGGTTCGCTGGGGTCATTCAGACTAGGC | 4.11 | 3.93 | 1.89 | 4.28 | 1.4 | 4.69 | 2.95 | 3.83 | 1.2 | 2.91
8 | TCTAGTTGGTCACGGAGATCACACACGACGGGTA | 0.323 | 0.174 | 0.394 | 0.575 | 0.153 | 0.929 | 1.16 | 2.06 | 2.93 | 2.31
9 | GTGCCAAGGTGAATAGGTCGTTGATGAGTAGGCG | 0.631 | 0.487 | -0.344 | 0.408 | -0.536 | 2.12 | 1.15 | 1.53 | 0.00309 | 0.77
10 | CGTCCAAGGTCAAGGTCAGTGGAAGAGACTCGAA | 7.57 | 5.46 | 1.22 | 4.68 | 0.505 | 5.89 | 6.29 | 6.3 | 2.6 | 5.24
11 | TCATATAGGTAAAGGTGATAGTCGAACGATATGA | 0.212 | 0.601 | -0.19 | 0.539 | -0.129 | 2.02 | 2.72 | 3.48 | 3.92 | 3.51
12 | TCTAGCAGGCGAGAGGGTCACTCAAGAGGTACGG | 0.647 | 0.656 | -0.616 | 1.05 | -1.27 | 2.03 | 0.765 | 1.64 | 1.43 | 1.6
13 | TAGCCTAGGTCATGCGGGCCAGTATGGTGTCGGC | 3.96 | 3.27 | -0.0396 | 1.44 | -0.233 | 3.43 | 1.79 | 2.41 | -0.0378 | 1.2
14 | ACTAGCAGGACAAGGGTCACTCAAGATTAGTCCG | 2.6 | 3.07 | 0.432 | 2.76 | 0.105 | 4.3 | 6.63 | 6.93 | 5.71 | 7.29
15 | TGAATGAGGTTAAAGATCAGAGAACGTGGCGTCG | 3.2 | 2.25 | -0.274 | 1.7 | 0.104 | 4.43 | 6.08 | 6.65 | 5.22 | 6.58
16 | CTCGAAAGGTCGTGCTCAGGTGAGTGTACCAAAC | 5.56 | 4.02 | 0.294 | 3.22 | 0.22 | 4.73 | 2.35 | 4.01 | 1.05 | 2.56
17 | AGTATGAGGTTATACGTAGATCAGGGAAGAAAGT | 1.82 | 2.03 | 0.26 | 1.56 | 0.204 | 2.46 | 1.32 | 1.2 | 0.646 | 1.07
18 | TTACCAAGGTGAGCTGTGGTCGTTGATCCAACTC | 0.0539 | -0.153 | -0.583 | -0.347 | -1.27 | 0.301 | -0.403 | 0.0963 | -0.507 | 0.106
19 | AGAATGATGTTATTAAGATCAGGGAATTGCGGTC | -0.0815 | -0.447 | 6.67e-05 | -0.339 | -0.205 | 0.0831 | 0.179 | -0.306 | -0.179 | -0.208
20 | GATACAGGCTCAAGGCCAGAGTACGCGTATTGAT | -0.696 | -0.88 | -0.571 | -1.04 | -0.938 | -0.602 | 0.777 | 0.34 | -0.217 | -0.0733
21 | CCGTCTGGGGCAAAGGTTACCATACTCAGTACGA | 1.5 | 1.57 | -0.23 | 2.15 | -0.982 | 4.92 | 10.4 | 8.97 | 9.6 | 10.6
22 | ACTATTAGTAGAGACGAGGGCAACCGATAGGTTG | 0.0303 | 0.0981 | 0.152 | -0.117 | 0.12 | 0.455 | 1 | 1.21 | 0.245 | 0.958
23 | ATCTCTCGGTAAGACTCAGTTCAGTGAAGAACGC | 0.549 | 0.674 | 0.845 | 0.602 | 1.47 | 0.3 | -0.175 | 0.19 | 0.114 | 0.251

Reference: the supplement of paper PMC6555819
